# Experimental data reported in PubChem BioAssay.
# Activity calls are given as the source filed them.
# Key:
# [1] = molecular target: Albumin (Bos taurus) (UniProt P02769); experiment: compounds binding labelled BSA control protein – biochemical, small-molecule microarray, Alexa647 label, 635/667 nm fluorescence, artefact control for SMM control protein annotation, profiling panel (AID 1118); conditions: BSA-A647 binding, fluorescence 635 nm, higher = more signal;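 further: score merges 667 nm emission intensity and signal-to-noise per printed compound spot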
# [2] = probe aXIP binding to arrayed compounds – biochemical, NeuroSMM set, 635/667 nm fluorescence, primary screen (AID 1119); conditions: small-molecule microarray, higher = more signal, called active from +8 up or from −8 down;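 further: probe is the protein aXip251-270 applied at 1 µg/mL to compound-printed slides; binding of probe to printed compounds measured as 667 nm fluorescence plus signal to noise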
# [3] = probe aNOTCH3 binding on compound microarray – biochemical, small-molecule microarray, 635/667 nm fluorescence, primary screen (AID 1120); conditions: higher = more signal;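 further: probe is a biotin-tagged antibody raised against NOTCH3 rather than NOTCH3 protein; score merges spot fluorescence near 667 nm with spot signal to noise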
# [4] = probe aNOTCH2 binding on compound microarray – biochemical, small-molecule microarray, 635/667 nm fluorescence, primary screen (AID 1121); conditions: higher = more signal;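 further: score merges feature fluorescence read at 667 nm with its signal to noise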
# [5] = molecular target: Carbonic anhydrase 2 (Homo sapiens) (UniProt P00918); experiment: compounds binding carbonic anhydrase 2 – biochemical, small-molecule microarray, Alexa647-labelled CAII, profiling panel (AID 1122); conditions: CAII-A647 binding fluorescence, higher = more signal
# [6] = COS7 lysate on small-molecule microarray, probe aHis, 635 nm (AID 1123); conditions: COS7 cell lysate, fluorescence, higher = more signal;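 further: z-score combines 667nm fluorescence intensity with signal-to-noise per printed compound spot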
# [7] = probe aLAP1 signal on lysate-treated microarray – cell lysate, small-molecule microarray, COS7 lysate, primary screen (AID 1124); conditions: probe aLAP1, fluorescence, higher = more signal;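 further: lysate comes from COS7 cells expressing LAP1 and is applied at 0.3 µg/mL; score merges spot fluorescence near 667 nm with signal-to-noise over triplicate slides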
# [8] = tested on: Sam68 (KHDRBS1); experiment: compounds binding KHDRBS1 protein – biochemical, small-molecule microarray, 635 nm fluorescence, primary screen (AID 1125); conditions: higher = more signal;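 further: score merges 667 nm channel intensity with signal to noise over triplicate slides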
# [9] = tested on: Chordin-like protein 2 (CHRDL2); experiment: compounds binding chordin-like 2 – biochemical, small-molecule microarray, 635 nm fluorescence, primary screen (AID 1126); conditions: fluorescence 635 nm, higher = more signal;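 further: printed compound slides probed with Chrdl2 protein at 4 µg/mL for 1 h at 4 C; score merges 667 nm emission intensity with signal to noise over three replicate slides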
# [10] = molecular target: Concanavalin-A (Canavalia ensiformis) (UniProt P02866); experiment: compounds binding concanavalin A lectin – biochemical, small-molecule microarray, Alexa647 label, 635 nm, artefact control for SMM control protein annotation, primary screen (AID 1127); conditions: ConA-A647 binding fluorescence, higher = more signal;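 further: z combines 667 nm emission intensity with signal-to-noise across three replicate slides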
# Sequence of Concanavalin-A (Canavalia ensiformis) (P02866 whole entry, looked up): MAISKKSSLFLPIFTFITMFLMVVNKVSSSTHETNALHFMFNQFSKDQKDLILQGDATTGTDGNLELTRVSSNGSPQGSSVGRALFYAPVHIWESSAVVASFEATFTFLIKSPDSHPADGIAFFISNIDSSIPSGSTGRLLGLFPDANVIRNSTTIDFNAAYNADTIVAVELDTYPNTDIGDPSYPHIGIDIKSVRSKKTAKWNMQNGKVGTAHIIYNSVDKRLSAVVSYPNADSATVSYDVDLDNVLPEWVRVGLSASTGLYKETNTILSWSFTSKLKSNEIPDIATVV
# Sequence of Albumin (Bos taurus) (P02769 whole entry, looked up): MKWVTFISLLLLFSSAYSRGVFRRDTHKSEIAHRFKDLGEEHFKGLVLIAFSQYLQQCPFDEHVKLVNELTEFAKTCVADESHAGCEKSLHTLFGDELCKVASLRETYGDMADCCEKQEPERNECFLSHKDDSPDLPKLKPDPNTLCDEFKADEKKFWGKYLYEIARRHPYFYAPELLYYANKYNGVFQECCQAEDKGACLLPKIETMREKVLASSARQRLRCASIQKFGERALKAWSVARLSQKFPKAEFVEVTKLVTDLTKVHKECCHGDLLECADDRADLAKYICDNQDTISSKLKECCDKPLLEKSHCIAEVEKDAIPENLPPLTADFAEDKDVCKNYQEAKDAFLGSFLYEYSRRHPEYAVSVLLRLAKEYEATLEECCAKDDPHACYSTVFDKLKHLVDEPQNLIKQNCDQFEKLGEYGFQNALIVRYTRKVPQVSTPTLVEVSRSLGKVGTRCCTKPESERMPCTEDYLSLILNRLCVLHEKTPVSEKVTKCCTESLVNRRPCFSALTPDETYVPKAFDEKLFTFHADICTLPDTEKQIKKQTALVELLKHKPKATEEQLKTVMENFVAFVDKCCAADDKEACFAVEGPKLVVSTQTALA
Structure (SMILES),composite z-score [1],composite Z-score [2],composite z-score [3],composite z-score [4],composite z-score [5],composite z-score [6],composite z-score [7],composite z-score [8],composite z-score [9],composite z-score [10]
CO[C@@H]1COC(=O)[C@H](C)NC(=O)CC=C[C@@H](C)[C@H](OC)COC(=O)[C@H](C)NC(=O)CC=C[C@H]1C,-0.406,0.137 (inactive),-0.226,-0.124,-0.305,-0.466,0.0381,0.315,1.16,0.44
Cc1ccc(S[C@]2(C(=O)NC3CC3)CC(=O)N(Cc3cc(C(F)(F)F)cc(C(F)(F)F)c3)[C@@H]2c2ccc(CO)cc2)cc1,0.371,-0.421 (inactive),-0.0345,-0.169,0.375,0.42,1.13,0.792,0.115,0.633
O=C1O[C@@H](c2ccccc2)[C@@H](c2ccccc2)N2[C@@H](c3ccc(O)cc3)[C@]3(C(=O)Nc4ccccc43)[C@@H](C(=O)N3CCN(c4ncccn4)CC3)[C@H]12,0.689,5.4 (inactive),-0.122,-0.154,0.686,0.456,0.613,0.528,-0.571,0.474
C=CCNC(=O)[C@H]1[C@@H]2C(=O)O[C@@H](c3ccccc3)[C@@H](c3ccccc3)N2[C@@H](c2ccccc2OCCO)[C@]12C(=O)N(C(=O)OCCOC)c1ccc(C#CCC(C(=O)OC)C(=O)OC)cc12,0.255,1.06 (inactive),-0.0448,-0.0829,0.634,2.13,0.689,1.3,-0.052,1.12
C[C@@H]1CC[C@H]2C(=O)N3[C@@H](CC[C@@H](C)[C@@H]3c3cccc(N4CCOCC4)c3)C(=O)N2[C@H]1c1cccc(N2CCOCC2)c1,0.0915,-0.354 (inactive),-0.344,-0.217,0.477,0.8,0.581,0.594,0.902,1.04
C[C@@H]1C=CCC(=O)OC[C@H]2O[C@@H](C=C[C@@H]2O)[C@H](C)C=CCC(=O)OC[C@H]2O[C@H]1C=C[C@@H]2O,-0.581,1.21 (inactive),0.716,-0.0318,-0.227,-0.268,-0.725,0.65,1.58,-0.343
CSCC[C@@H]1NC(=O)CC=C[C@@H](C)COC(=O)[C@H](CCSC)NC(=O)CC=C[C@@H](C)COC1=O,-0.767,0.559 (inactive),-0.205,-0.135,-0.342,-0.45,-0.524,-0.32,1.39,-0.796
COc1cccc([C@@H]2[C@@H](C)CC[C@H]3C(=O)N(C)[C@@H](C(C)C)C(=O)N23)c1,-0.199,0.4 (inactive),-0.0111,-0.181,-0.155,0.0706,-0.343,0.346,0.466,0.416
Cc1ccc(S[C@]2(C(=O)NCCN3CCOCC3)CC(=O)N(C3Cc4ccccc4C3)[C@@H]2c2ccc(CO)cc2I)cc1,0.545,2.61 (inactive),-0.0903,0.116,0.576,1.42,0.39,0.458,-2.56,-0.587
C=CC[C@@]1(C(=O)NCC(O)CO)N=C(c2ccc(OCCCO)cc2)O[C@@H]1c1ccccc1CN=[N+]=[N-] (stereo not given in full),0.988,0.536 (inactive),-0.105,-0.0759,0.809,2.98,0.411,1.04,-0.834,-0.304
C/C(=N\O)C(=O)NCCCCCNC(=O)OCc1ccccc1,0.487,0.179 (inactive),0.0066,-0.0942,0.355,0.332,0.199,0.639,0.367,0.818
O=C1NC(=O)C2C1C=CC(C(O)C=Cc1ccc([N+](=O)[O-])cc1)N2Nc1ccccn1 (stereo not given),-0.0573,1.28 (inactive),0.0104,0.0337,0.863,1.4,1.07,-0.257,1.39,0.367
Cc1ccc(S(=O)(=O)N[C@H]2COC(=O)CC=C[C@H](C)COC(=O)N[C@@H](C)C(=O)CC=C[C@@H]2C)cc1,-0.0363,-1.01 (inactive),-0.178,-0.145,-0.461,-0.43,-0.314,0.269,1.52,0.152
CC(C)[C@H]1NC(=O)[C@@]23C(=O)N[C@@H](Cc4ccccc4)C2[C@H](C)[C@@]2(C)O[C@H]2C3/C=C/C/C=C\CNC(=O)[C@H](C)NC1=O (stereo not given in full),-0.255,-0.0247 (inactive),-0.25,-0.218,0.811,-0.281,-0.258,-0.762,-0.433,-0.671
O=C1C2C=CC(C(O)Cc3ccccc3)N(Nc3ccc([N+](=O)[O-])cc3)C2C(=O)N1c1ccccc1 (stereo not given),0.944,-0.205 (inactive),0.357,0.401,0.759,1.02,0.517,0.719,0.709,0.185
Cc1ccc(N2C(=O)c3ccccc3[C@@H](C(=O)NCc3ccccc3)[C@@H]2c2ccc(CO)cc2)nc1,-1.29,-0.816 (inactive),-0.0328,-0.0272,0.451,3.91,-0.0641,-0.931,0.465,-1.28
COCCOC(=O)N1C(=O)[C@@]2(c3cc(C#CCC(C(=O)OC)C(=O)OC)ccc31)[C@H](c1ccccc1OCCO)N1[C@H](c3ccccc3)[C@H](c3ccccc3)OC(=O)[C@H]1[C@@H]2C(=O)N1CCCCCCC1,-0.0742,2.67 (inactive),1.23,0.36,0.488,2.18,0.385,1.32,1.27,1.02
COc1ccc(C(O)C2C=CC3C(=O)N(C)C(=O)C3N2N2CCCCC2)cc1OCc1ccccc1 (stereo not given),0.728,0.248 (inactive),0.13,-0.0546,0.38,1.71,0.445,1.29,-0.651,1.12
COC(=O)[C@@]1(Cc2ccc(OC)cc2)[C@H]2c3cc(C(=O)N(C)C)n(Cc4ccc(C)c(F)c4F)c3C[C@H]2CN1C(=O)c1ccccc1,0.856,0.0888 (inactive),0.0159,-0.108,0.535,1.41,0.0293,0.138,-1.22,0.782
C=CCC(OC(C)=O)[C@@H]1[C@@H](N(Cc2cccc3ccccc23)C(=O)c2ccc(C)cc2)c2cc(OCCCO)ccc2N1C(=O)c1ccc(-c2ccccc2)cc1 (stereo not given in full),-0.0575,-0.0961 (inactive),0.102,-0.0398,0.507,0.143,-0.105,-0.087,0.114,-0.227
C=CCN(C(=O)C1N(c2ccc(CCO)cc2)C(=O)C2C(C(=O)O)C3C=CC21O3)C(C)(C)C (stereo not given),-1.21,-0.12 (inactive),-0.549,-0.171,0.971,1.42,-0.262,-1.24,-4.23,-3.08
COc1cccc([C@H]2N[C@H](C(=O)O)CC[C@@H]2C)c1,-0.207,-0.269 (inactive),-0.15,-0.129,0.0689,-0.146,-0.283,0.0672,0.135,0.334
CC(C)C[C@@H]1NC(=O)[C@H]2C[C@@H](C(=O)NCCCCCC[N+](C)(C)C)[C@@H](c3ccc(O)cc3)N2C1=O,0.34,0.448 (inactive),-0.126,-0.164,0.717,0.439,0.102,-0.907,0.362,0.452
O=C(O)[C@@H]1Cc2c([nH]c3ccccc23)[C@@H](c2ccccc2)N1,0.118,0.756 (inactive),-0.082,-0.0148,-0.0448,0.319,-0.0124,-0.188,0.379,0.813
COC(=O)[C@@]1(Cc2ccccc2CN=[N+]=[N-])N=C(c2ccc(OCCCO)cc2)O[C@H]1c1ccccc1N=[N+]=[N-],-0.0759,-0.22 (inactive),-0.0164,0.215,0.569,1.33,-0.507,0.454,-0.388,0.544
COCCOC(=O)N1C(=O)[C@@]2(c3cc(C#CCCO)ccc31)[C@H](c1ccc(O)cc1)N1[C@H](c3ccccc3)[C@H](c3ccccc3)OC(=O)[C@H]1[C@@H]2C(=O)Nc1nc2ccccc2s1,0.0742,-0.0844 (inactive),0.272,-0.0649,0.16,0.372,0.403,1.29,0.633,1.17
C=C(C(=O)CC[C@H](OC(=O)c1ccccc1-c1ccccc1C(=O)O)c1ccc(CO)o1)C(C)C,0.178,-0.555 (inactive),-0.068,-0.0986,0.368,0.23,1.47,1.26,0.442,1.07
CCOC(=O)C[C@H]1[C@H](OC(=O)Cc2ccc3c(c2)OCO3)[C@@H](NC(=O)c2ccc3ccccc3c2)c2cc(OCCCO)ccc2N1C(=O)Cc1ccc(OC)cc1,0.897,0.563 (inactive),0.0284,-0.0846,0.0553,1.54,-0.333,0.952,0.472,0.684
